Only a selection was taken, and hits are over-represented in it overall.
Dicer inh = inhibitors of Dicer pre-microRNA processing, primary screen, biochemical, cat-ELCCA, chemiluminescence; cat-ELCCA pre-miR-21 Dicer processing; stronger effect = higher value; z-score at 25 µM; actives 6% (n = 47,000); AID 1347074, 2019; in the data active = z-score above about 3, passing the limit was not always enough;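 note: plate controls were vehicle for no effect and no enzyme for full effect; higher signal means more uncleaved substrate so more Dicer inhibition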
* hit, by the source's call.

SMILES	Dicer inh
Cc1ccc(NC(=O)NN2CC(=O)N(c3ccccc3F)CC2=O)cc1	4.8*
CC(C)C(=O)Nc1nc(NC(=O)C(C)C)nc(-c2ccccc2C(F)(F)F)n1	3.2*
CCC(C)OC(=O)C1=C(C)NC2=C(C(=O)CC(c3ccccc3)C2)C1c1ccc(N(C)C)cc1 (configuration not stated)	3.3*
CC(Oc1ccc(Cl)cc1Cl)C(=O)Oc1ccc(Cl)cc1Cl (configuration not stated)	8.2
COC(=O)c1c(C)n(S(C)(=O)=O)c2ccc(N(C(=O)c3cccs3)S(C)(=O)=O)cc12	-0.82
c1cnc(Nc2nc(-c3cccnc3)cs2)nc1	-0.16
CC(C)c1ccc(N2CC(C(=O)O)CC2=O)cc1 (configuration not stated)	7.6
COc1ccc(CN2COc3ccc(F)cc3C2)cc1	0.47
CCOC(=O)c1ccc(NC(=S)N/N=C/c2ccccc2Cl)cc1	9.9
O=S(=O)(NC(=S)Nc1ccc(Cl)c(Cl)c1)c1ccccc1	1.5
Nc1ncnc(Nc2ccc(Oc3ccc(Cl)cc3)cc2)n1	-0.35
O=C1Nc2ccc(I)cc2/C1=C/c1cc(Br)c(O)c(Br)c1	4.5*
O=c1sc2ccccc2c(N2CCN(c3ccccc3)CC2)c1[N+](=O)[O-]	0.84
COCCOc1nc2c(c(=O)n(C)c(=O)n2C)n1C(C)c1ccccc1 (configuration not stated)	1.5
Cc1c(C#N)c(Sc2n[nH]c(-c3cc(Cl)cc(Cl)c3)n2)nc2ccccc12	0.26
COc1ccc(C2=NN3C(C2)c2ccccc2OC3c2ccncc2)cc1OC (configuration not stated)	1.2
COc1ccc(C(=O)Oc2cccc3cccnc23)cc1Cl	4.4*
CCC(=O)c1cn(CC(=O)N2CCOCC2)c2ccccc12	-0.16
O=C1/C(=C/c2ccc(C(F)(F)F)cc2)CCCc2ccccc21	-0.31
COC(=O)c1c(C)n(S(C)(=O)=O)c2cc(C)c(NS(C)(=O)=O)cc12	-0.72
Cc1ccc(NS(=O)(=O)c2ccc(Cl)cc2)c(N)c1	2.8
Cc1nn(-c2cccc(C(F)(F)F)c2)c(=O)c2nc(-c3ccccc3)sc12	-0.34
O=C1C2SCCN2C(=S)N1c1cccc(C(F)(F)F)c1 (configuration not stated)	-0.12
COc1ccc(C2N=C(N)Nc3nc4ccccc4n32)cc1 (configuration not stated)	-0.05
CSc1nc2cc(C)nn2c(-c2ccccc2Cl)c1C#N	5.2*
SMILES	Dicer inh
Cn1cc(Cl)c(/C=C(\C#N)S(=O)(=O)c2ccccc2)n1	0.91
CCOC(=O)CC(=O)c1c[nH]c2ccccc12	15
COc1cc2nc(C(C)(C)C)oc(=O)c2cc1OC	4.1*
Nc1ccc2nc(-c3ccc(O)cc3)sc2c1	3.5*
Cc1nc2ccccc2c(C(=O)O)c1C(=O)O	-1.6
CN(/N=C/c1ccc(Cl)cc1)c1cnn(C)c(=O)c1Cl	1.3
O=S(=O)(Cc1ccc(Br)cc1F)c1ccccn1	1.8
Nc1c(-c2ccc3ccccc3n2)c2ccc([N+](=O)[O-])cc2c(=O)n1Cc1ccccc1	-1.1
c1ccc(CCN2CN(CCCN3CCOCC3)c3nc4ccccc4n3C2)cc1	-1.4
C/C(O)=C(\N=O)C(=O)Nc1ccccc1	-0.95
CCN(CC)c1ccc(C2Nc3ccccc3-c3cc(C)nn32)cc1 (configuration not stated)	3.3*
COc1ccc(NS(=O)(=O)c2ccc3c(c2)OCCO3)c(OC)c1	-2.6
c1ccc(C2Nc3cccc4cccc(c34)N2)cc1	6.2*
CN(C)c1cc(NC(=O)Nc2ccccc2)c2ccccc2n1	1.1
CC(C)(C)OC(=O)N1Cc2ccccc2C[C@H]1C(=O)NCCN1CCOCC1	59
Cc1ccc2nc(/C=C/c3ccco3)oc(=O)c2c1	11*
O=C(Cc1cccc2ccccc12)OCC(=O)c1ccc(Br)cc1	-0.01
Cc1ccc2oc(-c3cccc(N)c3C)nc2c1	2.1
CCCCn1c(=O)oc2ccc(C)cc21	3.6*
CCc1cc2c(=O)c(-c3nc4ccccc4n3C)coc2c(CN(C)C)c1O	3.4*
CSc1nnc2c(n1)OC(c1ccccc1OCC(=O)O)Nc1ccccc1-2 (configuration not stated)	4.5*
CCOc1cc(C2C(C(=O)OCCOC)=C(C)NC3=C2C(=O)CC(c2cccs2)C3)ccc1O (configuration not stated)	3.3*
O=C(Nc1nccs1)C1COc2ccccc2O1 (configuration not stated)	0.33
O=C(O)CCSc1nc2ccccc2n1Cc1ccccc1	1.4
Cc1onc(-c2c(Cl)cccc2Cl)c1NC(=O)NN(C)C(=S)SCc1c(F)cccc1Cl	0.26
SMILES	Dicer inh
Cc1ccc(C(Nc2ccccn2)c2ccc3ccc(C)nc3c2O)cc1 (configuration not stated)	-0.45
CC(=O)CSc1nnc2sc3ccccc3n12	-0.21
CC1(C)C(=O)OC(c2ccccc2F)C(C)(C)C1=O (configuration not stated)	0.16
Cc1[nH]c2ccccc2c1C(=O)CSc1nnc(Cc2cccs2)n1C	3.4*
O=C(c1cc(-c2ccc3c(c2)OCO3)nc2ccccc12)N1CCN(Cc2ccc3c(c2)OCO3)CC1	1.4
Cc1c(C#N)c(Sc2ccccc2N)nc2ccccc12	-1.8
CC(=O)n1nc(C)c(Sc2nnnn2-c2ccccc2)c1C	-1.2
CCOC(=O)C(NC(=O)Cc1ccccc1)(Nc1ccc(F)c(Cl)c1)C(F)(F)F (configuration not stated)	1.7
CCCC[C@@]1(C2CCCC2)Cc2cc(OCC(=O)O)c(Cl)c(Cl)c2C1=O	4*
O=S(=O)(Nc1ccc(F)cc1)c1cc(Cl)c(Cl)cc1Cl	-0.49
Cn1c(N)c(C(=O)N/N=C/c2ccccc2)sc1=S	-0.88
O=c1[nH]c2ccccc2n1Cc1ccc(Cl)cc1	0.77
CCC1(CC)COC2(OC1)C(=O)Nc1ccccc12	1.2
COCCCn1c(-c2csc(C)n2)n[nH]c1=S	-0.52
Cn1c(NCCCO)nc2c(c1=O)C1(CCCCC1)Cc1ccccc1-2	0.39
Cc1ccc(-c2nn(-c3ccccc3)cc2C2CC(c3ccccc3)=NN2S(C)(=O)=O)cc1 (configuration not stated)	-1.1
COc1ccccc1C1Nc2cccc3cccc(c23)N1	2.2
CC1=C(C(=O)OCCOC(C)C)C(c2cccc(F)c2)C2=C(CC(C)(C)CC2=O)N1 (configuration not stated)	-0.06
COc1ccc(C2C3C(=O)N(Cc4ccccc4)C(=O)C3ON2c2ccccc2)cc1 (configuration not stated)	0.46
CCOC(=O)C(C)Oc1ccc2c(=O)c(Oc3cc(C)cc(C)c3)coc2c1 (configuration not stated)	-0.13
CC(C)NC(=O)c1cc2n(n1)C(C(F)(F)F)CC(c1ccc(Br)cc1)N2 (configuration not stated)	1.8
CC1=C2CCC(C)CC23C2C(=O)N(Cc4ccc(Cl)cc4)C(=O)C2C1C1C(=O)N(Cc2ccc(Cl)cc2)C(=O)C13 (configuration not stated)	0.45
CCOC(=O)N/N=C(\C)c1ccc(F)cc1F	-0.07
CCC(=O)O/N=C(\N)COc1ccc(Cl)cc1Cl	-0.47
COc1ccc(NC(=O)Nc2cccc(Cl)c2Cl)c(OC)n1	-0.73
SMILES	Dicer inh
CCCNC(=O)O/N=C(\N)c1cc(Cl)c(N)c(Cl)c1	-2.2
CC(C)c1ccc(CNc2nc3ccccc3n2CCN2CCOCC2)cc1	4.8*
Cc1cc(-c2csc(=S)n2Nc2ccccc2)ccc1Cl	-0.71
O=c1cc(-c2ccccc2)nc2cc(-c3ccccc3)[nH]n12	0.61
O=C(O)CCSc1n[nH]c(=O)[nH]c1=O	4.8*
Cc1cc(C)cc(OC(=O)c2ccc(Cl)c(Cl)c2)c1	1.5
CN(C)/C=C/C(=O)c1ccc(Cl)c(Cl)c1	4.9*
C/C(=N\NC(=S)Nc1ccc(F)cc1)c1ccco1	0.88
CCCCOC(=O)CCCN1C(=O)S/C(=C/c2ccc(OC)cc2)C1=S	0.93
COc1cccc(N2CC(=O)N(NC(=O)NC3CCCCC3)CC2=O)c1	2.8
CC(C)(C)c1cc2nc(C(F)(F)F)cc(N3CCN(C(=O)c4ccccc4)CC3)n2n1	-6
NN1CC(=O)N(c2ccccc2F)CC1=O	1.1

Bioassay records (PubChem)
